Assay results from PubChem BioAssay (Tox21).
Where “and” joins values, the source holds several entries; their conditions need not be identical. Identical values can stand only once. Inconclusive results are not listed. Entries that show only a call come without a potency. A structure can be active in one record and inactive in another. Calls of active or inactive are those of the source. The call rests on the fitted dose curve; in most records, active means well fitted cell-killing curve with a large enough effect in the repeat runs; inconclusive means weak or mixed curves, or effect the other way; inactive means no such curve, though single readings can be large or run the other way.

assay: qHTS assay to identify small molecule antagonists of the sonic hedgehog signaling (Shh) pathway - cell viability counter screen (AID 1259367); conditions: NIH/3T3 Gli1-Luc viability, CellTiter-Fluor, 24 h; series mostly up to 92.4 µM; further: nearly all actives have a fitted effect of over 55% in size
Description: National Center for Advancing Translational Sciences [NCATS]
NIH Chemical Genomics Center [NCGC]
U.S. Environmental Protection Agency [EPA]
National Institutes of Environmental Health Sciences [NIEHS]
National Toxicology Program [NTP]
U.S. Food and Drug Administration [FDA]
The sonic hedgehog (Shh) pathway is essential for normal embryonic development. Dysregulation of the Shh pathway can cause severe developmental defects in organs. Therefore chemicals that interfere with the pathway are potential developmental toxicants. A cell line designated 3T3Gli1-Luc (DMB/OARSA/CFSAN/FDA, Laurel, MD), a NIH/3T3 derived clone containing stably integrated Gli1-Luc reporter is used to detect chemical interference of the Shh pathway, by changes in the expression of the firefly Luc gene under the control of the Gli1 transcriptional response element. This cell line was used to screen Tox21 libraries for identifying and prioritizing the potential developmental toxicants that interfere Shh pathway. Conditioned medium-stimulated mode was used to screen for chemicals inhibiting Shh signaling. The cytotoxicity of the compounds was tested in parallel by measuring the cell viability using CellTiter-Fluor assay system (Promega, Madison, WI) in the same wells.
Tox21 Assay Protocol Summary:
3T3 Gli1-Luc cells were dispensed at 2,000 per well in 5uL of culture medium into white solid bottom 1536-well plates (Greiner Bio-One, Monroe, NC) using a Multidrop Combi (Thermo Scientific, Waltham, MA) dispenser. The assay plates were incubated at 37 C and 5% CO2 for 4hr, and then 23nL of compounds dissolved in DMSO and positive control were transferred using a Pintool station (Wako, San Diego, CA). The compound transfer was followed by the addition of 1ul conditioned medium or assay buffer using two separate tips of Flying Reagent Dispenser (FRD, Aurora Discovery, San Diego, CA). The assay plates were incubated at 37C and 5% CO2 for 24hr. For viability read, after 23hr of compound treatment, 1uL of CellTiter-Fluor reagent (Promega Corporation, Madison, WI) was added to each well of the assay plates using Flying Reagent Dispenser (FRD, Aurora Discovery, San Diego, CA) and incubated the assay plates at 37C for 1hr. The fluorescence signal was quantified using a ViewLux plate reader (Perkin Elmer, Shelton, CT).
Potency means the concentration at half of the fitted maximal effect.

| Structure (SMILES) | Potency |
| --- | --- |
| CC1(C)CC(N=C=O)CC(C)(CN=C=O)C1 (stereo not given) | inactive |
| Cn1c([N+](=O)[O-])cnc1COC(N)=O | inactive |
| O=Nc1ccc(O)cc1 | inactive |
| CC(C)n1c(/C=C/[C@@H](O)C[C@@H](O)CC(=O)O)c(-c2ccc(F)cc2)c2ccccc21 | inactive |
| CCCCCCCCCC(=O)O | inactive |
| CCCCC(CC)COC(=O)/C=C\C(=O)OCC(CC)CCCC (stereo not given) | inactive |
| CC1=C(CC(=O)O)c2cc(F)ccc2/C1=C\c1ccc(S(C)=O)cc1 (stereo not given) | inactive |
| Cc1cc(Cc2ccc(N)c(C)c2)ccc1N | inactive |
| C=C(C#N)C(=O)OCC | inactive |
| COCC(=O)O | inactive |
| CCCCOCCOCCOC(=O)CCCCC(=O)OCCOCCOCCCC | inactive |
| CCC(=O)O | inactive |
| CC1=CC[C@H]2C[C@@H]1C2(C)C | inactive |
| Nc1cc(-c2ccncc2)c[nH]c1=O | inactive |
| Clc1cc(Cl)c(Cl)cc1Cl | inactive |
| Clc1ccc(Cl)c(Cl)c1Cl | inactive |
| S=c1nc[nH]c2nc[nH]c12 | inactive |
| NCCc1ccc(O)c(O)c1 | 30.7 µM (active) and inactive |
| CCCCC(CC)COC(=O)CCCCCCCC(=O)OCC(CC)CCCC (stereo not given) | inactive |
| CCCCCCCCCCCCOCC1CO1 (stereo not given) | inactive |

| Structure (SMILES) | Potency |
| --- | --- |
| CCCCCCCCC | inactive |
| CC(C)(N=C=O)c1cccc(C(C)(C)N=C=O)c1 | inactive |
| CC(C)Cc1ccccc1 | inactive |
| Nc1c(S(=O)(=O)O)cc(Br)c2c1C(=O)c1ccccc1C2=O | inactive and 27.3 µM (active) |
| CC(C)(C)C(=O)C1C(=O)c2ccccc2C1=O | 60.5 µM (active) |
| CN(C)c1cccc(O)c1 | inactive |
| NCCNCCNCCNCCN | inactive |
| O=c1c(-c2ccc(O)cc2)coc2cc(O)ccc12 | inactive |
| CC(C)NCC(O)COc1cccc2ccccc12 (stereo not given) | inactive |
| COC(=O)Nc1nc2ccc(Sc3ccccc3)cc2[nH]1 | 8.63 µM (active) |
| CCCCCCOC(C)=O | inactive |
| CC(=O)CCc1ccccc1 | inactive |
| O=C(Oc1ccccc1)c1ccc(O)cc1 | inactive |
| O=C1O[C@H](CO)[C@@H](O)[C@H](O)[C@H]1O | inactive |
| C=C(C)C(=O)OCCC[Si](OC)(OC)OC | inactive |
| C/C=C(C)/C=C/C=C(C)C | inactive |
| COC(=O)c1ccc(C(=O)OC)cc1 | 2.2 µM (active) and inactive |
| CC1=C(/C=C/C(C)=C/C=C/C(C)=C/CO)C(C)(C)CCC1 | inactive |
| NC(=O)NNc1ccccc1 | inactive |
| CNC[C@H](O)[C@@H](O)[C@H](O)[C@H](O)CO | inactive |
